# Experimental data as given in PubChem BioAssay (NCATS).
# “And” between values parts separate entries of the source, which are not always exact repeats. Equal entries are not always repeated. Records with an inconclusive call do not appear. Values without a mark were called inactive. The source made the active and inactive calls. Calls come from the whole dose curve; as a rule, active = well fitted inhibition curve with a large enough effect; inconclusive = small, poorly fitted or top-dose-only effect; inactive = flat fitted curve, though single readings scatter.
# Columns and labels:
# CRL-7250 = normal cell line; test: Cytotoxic Profiling of Annotated Libraries Using Quantitative High-Throughput Screening (AID 1296008); settings: Five cell lines viability, CellTiter-Glo ATP luminescence, 48-72 h; max response: stronger effect = lower value; for max response: % is set by controls: 0 for no effect and ±100 for the full control effect
# How it was run: (§1)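 Cytotoxicity was measured as CellTiter-Glo ATP luminescence, read after 10 min at room temperature. Compound treatment of the cells lasted 48 or 72 hr at 37 degrees Celsius in a qHTS format.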
# HEK293 = test: as above; settings: Five cell lines viability, CellTiter-Glo ATP luminescence, 48-72 h; max response: stronger effect = lower value
# How it was run: as §1
# NIH3T3 = test: as above; settings: Five cell lines viability, CellTiter-Glo ATP luminescence, 48-72 h; max response: stronger effect = lower value
# How it was run: as §1
# MCC-13 = test: qHTS assay to identify novel small-molecules to repurpose for Merkel cell carcinoma treatment (AID 1296009); settings: MCC and control cell lines, CellTiter-Glo viability, 72 h; series mostly up to 46 µM
# How it was run: (§2)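 Cell viability measured by CellTiter-Glo following 72 hr compound treatment at 37 degree celsius, with NPC and MIPE libraries tested in 8- and 11-point concentration series.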
# HaCat [1] = test: Cytotoxic Profiling of Annotated Libraries Using Quantitative High-Throughput Screening (AID 1296008); settings: Five cell lines viability, CellTiter-Glo ATP luminescence, 48-72 h; max response: stronger effect = lower value; for max response: % is set by controls: 0 for no effect and ±100 for the full control effect
# How it was run: as §1
# KB-3-1 = test: as above; settings: Five cell lines viability, CellTiter-Glo ATP luminescence, 48-72 h; max response: stronger effect = lower value
# How it was run: as §1
# MCC-26 = test: qHTS assay to identify novel small-molecules to repurpose for Merkel cell carcinoma treatment (AID 1296009); settings: MCC and control cell lines, CellTiter-Glo viability, 72 h; series mostly up to 46 µM
# How it was run: as §2
# PAD = test: qHTS profiling for inhibitors of Plasmodium falciparum proliferation (AID 504749); settings: P. falciparum in erythrocytes, SYBR Green DNA, 72 h; series mostly up to 28.7 µM
# How it was run: (§3)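 In a 72 h erythrocytic culture (37 C, humidified, 5% CO2) at 2.5% hematocrit and 0.3% starting parasitemia, compounds were tested; SYBR Green I in detergent lysis buffer stained parasite DNA overnight.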
# PC49 = test: as above; settings: P. falciparum in erythrocytes, SYBR Green DNA, 72 h; series mostly up to 28.7 µM
# How it was run: as §3
# W2 = test: as above; settings: P. falciparum in erythrocytes, SYBR Green DNA, 72 h; series mostly up to 28.7 µM
# How it was run: as §3
# HACAT [2] = test: qHTS assay to identify novel small-molecules to repurpose for Merkel cell carcinoma treatment (AID 1296009); settings: MCC and control cell lines, CellTiter-Glo viability, 72 h; at 44.8 µM (top of the series) unless noted
# How it was run: as §2
# Note: nearly all actives have a fitted effect of over 60% in size.
# Potency is the fitted concentration of half-maximal effect.
compound,measurement,setting,value
C=C1C(=O)[C@@]23C(CC[C@@H]1[C@H]2O)[C@@]12CO[C@]3(O)[C@@H](O)[C@@H]1C(C)(C)CC[C@@H]2O (some centres undefined),Potency,CRL-7250,18.4 µM (active)
same,Potency,HEK293,13.2 µM (active) and 8.2 µM (active)
same,Potency,NIH3T3,18700 nM (active)
same,Potency,MCC-13,16.6 µM (active)
CC(C)(C(=O)NCC(F)(F)C(F)(F)F)C(=O)N[C@@H]1C(=O)Nc2ccccc2-c2ccccc21,max response,CRL-7250,-11.4%
same,max response,HaCat [1],-2.21%
same,outcome,KB-3-1,inactive
same,outcome,NIH3T3,inactive
same,Potency,MCC-13,inactive
same,Potency,MCC-26,inactive
O=c1cc(-c2ccccc2)oc2cc(O)cc(O)c12,max response,CRL-7250,-20.5%
same,Potency,HEK293,8.33 µM (active)
same,Potency,MCC-13,inactive
same,Potency,MCC-26,inactive
COC[C@@H](c1ccc(C(F)(F)F)cc1)N1CCN(C2(C)CCN(C(=O)c3c(C)ncnc3C)CC2)C[C@H]1C,max response,CRL-7250,-6.4%
same,max response,HaCat [1],-0.948%
same,max response,KB-3-1,5.03%
same,max response,NIH3T3,4.62%
same,Potency,MCC-13,inactive
same,Potency,MCC-26,inactive
CO[C@H]1C=CC=C(C)C(=O)NC2=CC(=O)C(NCCN(C)C)=C(C[C@@H](C)C[C@H](OC)[C@@H](O)[C@@H](C)C=C(C)[C@@H]1OC(N)=O)C2=O,Potency,CRL-7250,0.0526 µM (active)
same,Potency,HaCat [1],0.0332 µM (active)
same,Potency,KB-3-1,0.0372 µM (active)
same,Potency,NIH3T3,132 nM (active)
same,Potency,MCC-13,4.69 µM (active)
same,Potency,MCC-26,3.72 µM (active)
NS(=O)(=O)c1cccc2c1C(=O)c1cccc(O)c1C2=O,Potency,CRL-7250,0.526 µM (active)
same,Potency,HEK293,16.6 µM (active)
same,Potency,NIH3T3,935 nM (active)
same,Potency,MCC-26,0.833 µM (active)
C[C@@H]1CCN(C(=O)CC#N)C[C@H]1N(C)c1ncnc2[nH]ccc12,max response,CRL-7250,-14.7%
same,Potency,HaCat [1],8.33 µM (active)
same,max response,KB-3-1,-5.04%
same,max response,NIH3T3,-18.3%
same,Potency,MCC-13,inactive
same,Potency,MCC-26,inactive
O=c1c(-c2ccc(O)cc2)coc2cc(OC3O[C@H](CO)[C@H](O)[C@H](O)[C@H]3O)cc(O)c12 (some centres undefined),max response,CRL-7250,-31.9%
same,max response,HaCat [1],-51.1%
same,Potency,MCC-13,inactive
same,Potency,MCC-26,inactive
CC/C(=C(\c1ccccc1)c1ccc(OCCN(C)C)cc1)c1ccccc1,outcome,PAD,inactive
same,outcome,PC49,inactive
same,Potency,W2,13.5 µM (active)
same,max response,CRL-7250,-3.24%
same,max response,HaCat [1],-10.4%
same,max response,KB-3-1,-11%
Cc1cccc(Nc2nc(-c3ccncc3)cs2)c1,max response,CRL-7250,-0.257%
same,outcome,HaCat [1],inactive
same,Potency,NIH3T3,11.8 µM (active) and 7.31 µM (active)
same,outcome,HACAT [2],inactive
same,Potency,MCC-13,inactive
same,Potency,MCC-26,inactive
CC(C)C[C@H](CC(=O)O)C(=O)N[C@@H](Cc1c[nH]c2ccccc12)C(=O)N[C@@H](C)c1ccccc1,max response,CRL-7250,-5.99%
same,max response,HaCat [1],3.15%
same,max response,KB-3-1,5.47%
same,Potency,MCC-13,inactive
same,Potency,MCC-26,inactive
NC(=O)c1cnc(-c2ccc(C3(N)CCC3)cc2)c(-c2ccccc2)c1,Potency,HEK293,23.5 µM (active) and 18.4 µM (active)
same,max response,HaCat [1],-22.7%
same,max response,KB-3-1,-11.5%
same,max response,NIH3T3,4.42%
same,Potency,MCC-13,inactive
same,Potency,MCC-26,inactive
O=C(O)c1cc(O)c2c(c1)C(=O)c1cccc(O)c1C2=O,max response,HEK293,-16.6%
same,outcome,HaCat [1],inactive
same,max response,KB-3-1,0.608%
same,max response,NIH3T3,0.522%
same,outcome,HACAT [2],inactive [at 92 µM]
same,Potency,MCC-13,inactive
same,Potency,MCC-26,inactive
C=CCc1ccc(O)c(-c2ccc(O)c(CC=C)c2)c1,max response,HEK293,-27.3%
same,Potency,HaCat [1],20.9 µM (active)
same,max response,NIH3T3,-7.37%
same,Potency,MCC-13,inactive
same,Potency,MCC-26,inactive
O=C1NC(=O)C(=Cc2cccc(C(F)(F)F)c2)S1,outcome,CRL-7250,inactive
same,max response,HaCat [1],-6.56%
same,max response,NIH3T3,-7.62%
same,Potency,MCC-13,inactive
same,Potency,MCC-26,inactive
N[C@@]1(C(=O)O)CS(=O)(=O)[C@H]2[C@H](C(=O)O)[C@H]21,max response,CRL-7250,-30.1%
same,outcome,HaCat [1],inactive
same,max response,KB-3-1,-18.8%
same,outcome,HACAT [2],inactive
same,Potency,MCC-13,inactive
same,Potency,MCC-26,inactive
O=C(O)c1ccc(-c2cc3cccnc3c(-c3ccc4nonc4c3)n2)cc1,Potency,HEK293,14.8 µM (active)
same,outcome,HaCat [1],inactive
same,outcome,HACAT [2],inactive
same,Potency,MCC-13,inactive
same,Potency,MCC-26,inactive
CC=CC[C@@H](C)C(=O)[C@H]1C(=O)N[C@@H](C(C)C)C(=O)N(C)CC(=O)N(C)[C@@H](CC(C)C)C(=O)N[C@@H](C(C)C)C(=O)N(C)[C@@H](CC(C)C)C(=O)N[C@@H](C)C(=O)N[C@H](C)C(=O)N(C)[C@@H](CC(C)C)C(=O)N(C)[C@@H](CC(C)C)C(=O)N(C)[C@@H](C(C)C)C(=O)N1C,max response,CRL-7250,-6.35%
same,max response,HaCat [1],-21.7%
same,max response,KB-3-1,-1.28%
same,Potency,MCC-13,inactive
same,Potency,MCC-26,inactive
C=C1C(=O)OC2C=C(C)CCC=C(C)CCC12 (centres undefined),max response,CRL-7250,0.517%
same,outcome,HaCat [1],inactive
same,max response,KB-3-1,2.36%
same,outcome,HACAT [2],inactive
same,Potency,MCC-13,inactive
same,Potency,MCC-26,inactive
CCc1ccc(C=C2SC(=S)NC2=O)cc1,max response,HEK293,-22.6%
same,max response,HaCat [1],-1.5%
same,max response,KB-3-1,-5.67%
same,max response,NIH3T3,-14.4%
same,Potency,MCC-13,inactive
same,Potency,MCC-26,inactive
CO[C@H]1C[C@@H]2CC[C@@H](C)[C@@](O)(O2)C(=O)C(=O)N2CCCC[C@@H]2C(=O)O[C@H]([C@H](C)C[C@@H]2CC[C@H](OP(C)(C)=O)[C@H](OC)C2)CC(=O)[C@H](C)C=C(C)[C@@H](O)[C@@H](OC)C(=O)[C@H](C)C[C@H](C)C=CC=CC=C1C,max response,CRL-7250,-18.4%
same,outcome,HaCat [1],inactive
same,max response,NIH3T3,4.15%
same,outcome,HACAT [2],inactive
same,Potency,MCC-13,inactive
same,Potency,MCC-26,inactive
